Experimental data from PubChem BioAssay.
A number with no mark means an inactive call. How the calls were made is not given here.

target: Pantothenate synthetase (Mycobacterium tuberculosis (strain ATCC 25618 / H37Rv)) (UniProt P9WIL5); assay: Coupled enzyme confirmation of inhibitors against recombinant Mtb PanC (AID 375); conditions: coupled enzyme assay; at 10 µM, active compounds read high;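 further: 0% = full reaction with vehicle and 100% = no enzyme background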
Sequence (P9WIL5 whole entry, looked up): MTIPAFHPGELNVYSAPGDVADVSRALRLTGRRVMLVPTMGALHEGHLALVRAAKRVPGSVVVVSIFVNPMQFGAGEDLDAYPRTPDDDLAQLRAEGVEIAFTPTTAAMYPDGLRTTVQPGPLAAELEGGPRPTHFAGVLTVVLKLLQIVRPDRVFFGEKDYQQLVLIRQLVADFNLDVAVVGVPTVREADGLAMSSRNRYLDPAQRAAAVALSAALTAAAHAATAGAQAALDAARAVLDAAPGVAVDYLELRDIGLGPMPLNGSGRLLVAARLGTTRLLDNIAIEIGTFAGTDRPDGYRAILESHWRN

Row | SMILES | inhibition
1 | COc1ccccc1C(=O)Nc1ccc(N2CCN(S(C)(=O)=O)CC2)cc1 | 0%
2 | CCCOc1ccccc1C1CC(=O)Nc2cc3c(cc21)OCCO3 (stereo not given) | 2%
3 | Cc1ccc(-c2cc(C(=O)Nc3cc(C)on3)c3ccccc3n2)c(C)c1 | 0%
4 | COc1cc(CC(=O)Nc2ncc(C)s2)cc(OC)c1OC | 0%
5 | CCCc1ccccc1OCCNC(C)=O | 3%
6 | COc1ccc(-c2cc3nc(C)c(CCC(=O)NCc4ccco4)c(C)n3n2)c(OC)c1 | 0%
7 | CCOC(=O)CN(C(=O)c1ccccc1)c1ccccc1C | 0%
8 | Cc1ccc(N2CCN(c3ccc(C)cc3)C(CC(=O)O)C2=O)cc1 (stereo not given) | 7%
9 | O=C(NCc1ccco1)c1cc2cc3ccc(Cl)cc3nc2o1 | 4%
10 | CCOC(=O)c1c(C)[nH]c(C(=O)CSc2nc3ccccc3o2)c1C | 0%
11 | CC(=O)O[C@]1(C(C)=O)CC[C@H]2[C@@H]3C=C(C)C4=CC(=O)CC[C@]4(C)[C@H]3CC[C@@]21C | 0%
12 | CC(C)n1c(NCc2c[nH]c3ccccc23)nc2ccccc21 | 0%
13 | CCN(CC(=O)NCc1cccs1)C(=O)c1cc(S(=O)(=O)N2CCOCC2)ccc1C | 0%
14 | O=C(c1ccccc1F)N1CCN(Cc2cccc(Cl)c2)CC1 | 5%
15 | CCOC(=O)N1CCC2(O)CCCCC2C1c1ccc(F)cc1 (stereo not given) | 1%
16 | CCOc1ccc(OCc2cccc(C(=O)N3CCCC3)c2)cc1 | 6%
17 | CCCCNC(=O)c1cc(-c2ccc(F)cc2)on1 | 6%
18 | O=C(Nc1ccc(CN2CCOCC2)cc1)c1cc2ccccc2oc1=O | 4%
19 | CC1(C)OC(=O)C(=CNc2ccccc2)C(=O)O1 | 4%
20 | COc1ccc(-c2noc(CCN3C(=O)c4ccccc4C3=O)n2)cc1OC | 7%

Row | SMILES | inhibition
21 | Cc1cc(N2C(=O)CC(N3CCN(c4ccc(C(=O)c5cccs5)cc4)CC3)C2=O)no1 (stereo not given) | 0%
22 | COCCN1C(=O)C(=O)/C(=C(/O)c2cccc(OC)c2)C1c1ccncc1 (stereo not given) | 1%
23 | O=C(CCn1c(=O)oc2ccccc21)NCCN1CCOCC1 | 4%
24 | COc1cc2nc(N3CCN(C(=O)C4CCCO4)CC3)nc(N)c2cc1OC (stereo not given) | 0%
25 | CCCCc1nc(NCCN2CCOCC2)c(C#N)c2c1COC(C)(C)C2 | 0%
26 | CCn1cc(C2=NOC(C(=O)Nc3c(C)nn(Cc4ccc(F)cc4)c3C)C2)c(C)n1 (stereo not given) | 0%
27 | N/C(Cn1nnc(-c2ccccc2)n1)=N\O | 3%
28 | COc1ccc2cc(C#N)c(SCC(=O)N3CCCC3)nc2c1 | 7%
29 | N#C/C(C(=O)c1ccccc1)=C1/CCCN1 | 3%
30 | CSc1ccccc1NC(=O)C1CCCO1 (stereo not given) | 7%
31 | Cn1cnc(S(=O)(=O)NCc2cccs2)c1 | 0%
32 | CC1(C)C(c2cccs2)=[N+]([O-])C2(CCCCC/C2=N\O)N1O (stereo not given) | 6%
33 | O=C(NCCN1C(=O)C2C3C=CC(C3)C2C1=O)Nc1ccccn1 (stereo not given) | 0%
34 | Cn1c(=O)c2c(nc(CN3CCCCC3)n2CCCc2ccccc2)n(C)c1=O | 2%
35 | COc1ccc(-c2nnc(SCC(=O)NC(C)c3ccccc3)o2)cc1 (stereo not given) | 0%
36 | CCOCCCNC(=O)c1c[nH]c2ccc(S(=O)(=O)Nc3cccc(OC)c3)cc2c1=O | 0%
37 | O=C(c1ccc(Br)o1)N(Cc1ccccc1)c1ccccn1 | 3%
38 | CCOc1ccccc1Nc1ncnc2ccccc12 | 6%
39 | CCCCC(=O)NCCc1cc2c(C)ccc(C)c2[nH]c1=O | 0%
40 | CCCCOc1ccc(-c2ncc(C(=O)OCC)c(N)n2)cc1 | 11%
